Experimental data published in PubChem BioAssay (Tox21).
Records with an inconclusive call do not appear. The source made the active and inactive calls. Unless noted, calls come from the whole dose curve; as a rule, active = well fitted curve in the direction sought with a large enough effect in the repeat runs; inconclusive = weak or mixed curves; inactive = no such curve, though single readings can be large; an effect the other way counts as inactive or inconclusive.

Experiments:
[1] = qHTS assay for small molecule agonists of the p53 signaling pathway (AID 651631; calls by dose curve; note: nearly all actives have a fitted effect of over 15% in size)
Procedure, shortened: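 HCT-116 cells carrying a beta-lactamase reporter under p53 response elements were dosed with compound for 16 h at 37 °C. LiveBLAzer B/G FRET substrate was then added for 2 h at room temperature, and fluorescence intensity was read to detect pathway agonism.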

[2] = qHTS assay for small molecules that induce genotoxicity in human embryonic kidney cells expressing luciferase-tagged ATAD5 (AID 651632); note: nearly all actives have a fitted effect of over 15% in size
Procedure, shortened: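 Reporter cells (HEK293T) express luciferase-tagged ATAD5, a protein that accumulates after DNA damage. Treat 16 hr at 37C/5% CO2, add Amplite, wait 30 min at RT, and read luminescence.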

[3] = qHTS assay for small molecule agonists of the p53 signaling pathway - cell viability (AID 651633; calls by dose curve;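 note: p53RE-bla HCT reporter cells with a stable beta-lactamase p53 reporter; series mostly up to about 83 µM; nearly all actives have a fitted effect of over 30% in size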)
Procedure, shortened: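 p53RE-bla cells were treated with compound for 16 hours at 37 C. Cytotoxicity was then measured as CellTiter-Glo luminescence after 30 min at room temperature.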

[4] = qHTS assay for small molecules that induce genotoxicity in human embryonic kidney cells expressing luciferase-tagged ATAD5 - cell viability (AID 651634; calls by dose curve; note: nearly all actives have a fitted effect of over 25% in size)
Procedure, shortened: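 Seeding of 2,000 HEK293T ATAD5-luciferase cells per well preceded pin-tool compound transfer. Plates sat 15.5 hr at 37C under 5% CO2, then fluorescence was read after 30 min with CellTiter-Fluor.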

[5] = qHTS assay for small molecule disruptors of the mitochondrial membrane potential - cell viability (AID 720634; calls by dose curve;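 note: human HepG2 liver cancer cells; series mostly up to about 83 µM; nearly all actives have a fitted effect of over 20% in size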)
Procedure, shortened: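 Measuring cytotoxicity alongside mitochondrial potential, the screen quantified ATP by luminescence in HepG2 cells after 1 hr compound incubation and a 30 min room-temperature CellTiter-Glo step.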

[6] = qHTS assay to test for compound auto fluorescence at 590 nm (red) in HepG2 cells (AID 720674)
Procedure, shortened: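 Fluorescence at 590 nm emission following 540 nm excitation was recorded from HepG2 wells one hour after compound transfer, with DMSO-only wells as vehicle and Rose Bengal sodium equivalency as the scale.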

[7] = qHTS assay to test for compound auto fluorescence at 535 nm (green) in HepG2 cells (AID 720675)
[8] = qHTS assay to test for compound auto fluorescence at 460 nm (blue) in HEK293 cells (AID 720678)
Procedure, shortened: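 HEK293, 2,000 cells/well, 10% dialyzed FBS; attach 4-5 hr 37C; pin compound or DMSO; o/n 37C/5% CO2; fluorescence 405/460 nm; triamterene-equivalent units.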

[9] = qHTS assay to test for compound auto fluorescence at 590 nm (red) in HEK293 cells (AID 720679)
Procedure, shortened: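 Intensity at 540nm excitation and 590nm emission is reported as Rose Bengal sodium-equivalent autofluorescence. Measurements followed overnight exposure (37C, 5% CO2) of HEK293 cells, 2,000 per well, to 23 nL compound.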

[10] = qHTS assay to test for compound auto fluorescence at 535 nm (green) in HEK293 cells (AID 720680)
[11] = qHTS assay to test for compound auto fluorescence at 460 nm (blue) in HEK293 cell free culture (AID 720681)
Procedure, shortened: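 Compounds were added to cell-free DMEM with 10% FBS and fluorescence read directly. The blue channel used 405 nm excitation and 460 nm emission, with triamterene as the reference fluorophore.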

[12] = qHTS assay to test for compound auto fluorescence at 535 nm (green) in HEK293 cell free culture (AID 720682)
Procedure, shortened: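 Green-label autofluorescence (485 nm excitation, 535 nm emission) measured on compound added to cell-free culture medium (DMEM, 10% FBS). Output is expressed relative to fluorescein.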

[13] = qHTS assay to test for compound auto fluorescence at 590 nm (red) in HEK293 cell free culture (AID 720683)
Procedure, shortened: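 Cell-free wells of DMEM with 10% FBS received compound, and intrinsic fluorescence was read at excitation/emission 540/590 nm. Values expressed as equivalence to Rose Bengal sodium.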

[14] = qHTS assay to test for compound auto fluorescence at 590 nm (red) in HepG2 cell free culture (AID 720684)
Procedure, shortened: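 Compound was pinned into wells holding MEM with 10% FBS and no cells, and red fluorescence was read at Ex/Em 540/590 nm. Signal is expressed as auto fluorescence equivalency relative to Rose Bengal sodium.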

[15] = qHTS assay to test for compound auto fluorescence at 460 nm (blue) in HepG2 cell free culture (AID 720685)
Procedure, shortened: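 Compound (23 nL) or DMSO pinned into cell-free MEM with 10% FBS; blue fluorescence read at 405/460 nm excitation/emission, expressed as auto-fluorescence equivalency to triamterene.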

[16] = qHTS assay to test for compound auto fluorescence at 535 nm (green) in HepG2 cell free culture (AID 720686)
[17] = qHTS assay to test for compound auto fluorescence at 460 nm (blue) in HepG2 cells (AID 720687)
Procedure, shortened: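 HepG2 cells in MEM with 10% FBS, attached overnight at 37 C, were exposed to compound or DMSO for 1 hr at 37 C, 5% CO2. Blue fluorescence was read at 405/460 nm, with triamterene as reference fluorophore.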

[18] = target: Glucocorticoid receptor (Homo sapiens) (UniProt P04150); experiment: qHTS assay to identify small molecule agonists of the glucocorticoid receptor (GR) signaling pathway (AID 720691; active = well fitted activation curve with a large enough effect in the signal ratio in the repeat runs, not every such curve was filed as active; the % refers to the signal ratio)
Sequence of Glucocorticoid receptor (Homo sapiens) (P04150 whole entry, looked up): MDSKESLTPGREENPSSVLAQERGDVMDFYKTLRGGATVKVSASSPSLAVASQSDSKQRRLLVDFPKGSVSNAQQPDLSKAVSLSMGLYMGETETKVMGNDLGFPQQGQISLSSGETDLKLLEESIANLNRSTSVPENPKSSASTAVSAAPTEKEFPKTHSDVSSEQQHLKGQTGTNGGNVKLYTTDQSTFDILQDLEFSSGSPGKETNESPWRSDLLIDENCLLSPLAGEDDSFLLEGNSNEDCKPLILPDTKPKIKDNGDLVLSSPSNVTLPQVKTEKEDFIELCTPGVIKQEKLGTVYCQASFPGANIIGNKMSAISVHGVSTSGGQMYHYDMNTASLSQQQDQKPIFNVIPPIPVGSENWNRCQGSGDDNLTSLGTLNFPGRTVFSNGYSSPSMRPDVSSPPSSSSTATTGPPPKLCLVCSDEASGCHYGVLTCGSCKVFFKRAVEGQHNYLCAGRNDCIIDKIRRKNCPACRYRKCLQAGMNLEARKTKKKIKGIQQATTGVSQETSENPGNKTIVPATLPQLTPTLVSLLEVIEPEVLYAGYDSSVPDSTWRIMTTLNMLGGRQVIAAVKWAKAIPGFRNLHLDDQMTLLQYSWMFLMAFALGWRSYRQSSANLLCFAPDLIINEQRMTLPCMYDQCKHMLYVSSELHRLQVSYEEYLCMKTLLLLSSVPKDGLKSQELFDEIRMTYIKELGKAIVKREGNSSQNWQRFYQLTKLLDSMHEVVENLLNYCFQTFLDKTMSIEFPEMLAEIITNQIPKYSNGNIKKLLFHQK
Procedure, shortened: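 Reporter read-out: fluorescence intensity following 2 h room-temperature LiveBLAzer B/G FRET substrate loading. Prior step: GR-bla HeLa cells held 4 h, then treated 18 h at 37 C.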

[19] = qHTS assay for small molecule disruptors of the mitochondrial membrane potential (AID 720635)
Procedure, shortened: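 HepG2 cells exposed to compound 1 hr at 37C, then Mito-MPS dye 30 min. Ratio read of aggregate (540/590 nm) versus monomer (490/535 nm) fluorescence.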

[20] = target: Glucocorticoid receptor (Homo sapiens) (UniProt P04150); experiment: qHTS assay to identify small molecule antagonists of the glucocorticoid receptor (GR) signaling pathway (AID 720692; active = well fitted inhibition curve with a large enough effect in the signal ratio in the repeat runs, not every such curve was filed as active; the % refers to the signal ratio)
Procedure, shortened: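 Dexamethasone (5 nM final) stimulated a stably integrated GRE-beta-lactamase reporter in HeLa cells during 18 h co-incubation with compounds; signal was quantified as fluorescence intensity of B/G FRET substrate after 2 h.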

Measured: Potency

CCCC[N+](CCCC)(CCCC)CCCC
inactive: [1] | [2] | [3] | [4] | [5] | [6] | [7] | [8] | [9] | [10] | [11] | [12] | [13] | [14] | [15] | [16] | [17] | [18]

O=C(Cc1ccccc1)OCCc1ccccc1
inactive: [1] | [2] | [3] | [4] | [5] | [19] | [6] | [8] | [9] | [10] | [11] | [12] | [13] | [14] | [15] | [16] | [17] | [18] | [20]

O=C(NCNC(=O)NC1C(=O)NC(=O)N1CO)NC1C(=O)NC(=O)N1CO (stereo not given)
inactive: [1] | [2] | [3] | [4] | [5] | [19] | [6] | [7] | [8] | [9] | [10] | [11] | [12] | [14] | [15] | [16] | [17] | [18] | [20]

CCCC[N+]1(C)[C@@H]2CC(OC(=O)[C@H](CO)c3ccccc3)C[C@H]1[C@@H]1O[C@@H]12 (stereo not given in full)
inactive: [1] | [2] | [3] | [4] | [5] | [19] | [6] | [8] | [9] | [10] | [11] | [12] | [14] | [15] | [16] | [17] | [20]

CCCBr
inactive: [1] | [2] | [3] | [4] | [5] | [19] | [6] | [7] | [8] | [9] | [10] | [11] | [12] | [13] | [14] | [15] | [16] | [17] | [18] | [20]

O=C([O-])c1ccccn1.O=C([O-])c1ccccn1.O=C([O-])c1ccccn1.[Cr+3]
inactive: [1] | [2] | [3] | [4] | [5] | [19] | [6] | [8] | [9] | [10] | [11] | [12] | [13] | [14] | [15] | [16] | [17] | [18]

CC(C)(c1ccccc1)c1cc(-n2nc3ccccc3n2)c(O)c(C(C)(C)c2ccccc2)c1
inactive: [1] | [2] | [3] | [4] | [5] | [6] | [7] | [8] | [9] | [10] | [11] | [12] | [13] | [14] | [15] | [16] | [17] | [18] | [20]
